PubChem BioAssay AID651812 (National Center for Advancing Translational Sciences (NCATS), 2012)
Screen size: about 2,100 compounds; about 650 (31%) were called active. Another 16% or so got no clear call; they are omitted. The call rests on the fitted dose curve; in most records, active means well fitted inhibition curve with a large enough effect; inconclusive means small, poorly fitted or top-dose-only effect; inactive means flat fitted curve, though single readings scatter. Some of the results follow.

assay: qHTS for inhibitors of Vif-A3G interactions: Cherry picks; settings: HeLa A3G-eYFP + Vif (tagged APOBEC3G with the HIV-1 protein that degrades it), 24 h; Potency: eYFP fluorescence increase; series mostly up to 36.9 µM; activity, negative = fluorescence increase: at the top concentration; further: nearly all actives have a fitted effect of over 80% in size; on activity, negative = fluorescence increase: % of control where 0% means no effect
Text: The recent discovery and characterization of host restriction factors, which provide a potent defense to invading retroviruses, has provided new targets for antiviral drug development. APOBEC3G (A3G) and APOBEC3F (A3F) are potent cytidine deaminases that block HIV-1 replication; HIV-1 expresses the Vif protein, which counteracts A3G and A3F by binding to them and inducing their proteasomal degradation. The Vif-A3G and Vif-A3F interactions provide two potential targets for development of small molecules which can interfere with the ability of Vif to degrade A3G or A3F. […] To identify inhibitors that can interfere with Vif mediated degradation of A3G and A3F, we have developed Hela cell lines that stably express A3G or A3F tagged with eYFP at the C-terminal end (A3G-eYFP or A3F-eYFP, respectively) and Vif. In the absence of an inhibitor, Vif induces degradation of A3G-eYFP and A3F-eYFP, and the cells are not fluorescent. In the presence of an inhibitor, it is expected that Vif will be unable to degrade A3G-eYFP and/or A3F-eYFP, resulting in an increase in yellow fluorescence. In this assay, Vif A3G was screened against the cherry picks ordered from the MLSMR. NIH Chemical Genomics Center [NCGC] NIH Molecular Libraries Probe Centers Network [MLPCN] MLPCN Grant: MH093245 Assay Submitter (PI): Vinay Pathak, National Cancer Institute
A3G-Vif cells were harvested from T225 flask and resuspended in phenol free OPTI-MEM medium with 5% FBS. Then 5 uL of 140,000 cells/mL resuspended cells was dispensed into each well of low base Aurora COC 1,536-well plates (black walled, clear bottom) using a Multidrop Combi dispenser. After overnight culture at 37 deg C with 5% CO2, a total of 23 nL of compounds at 5 selected concentrations from the NPC or positive control (2 mM stock of MG132) in DMSO was transferred to each well of the assay plate using a pintool (Kalypsys, San Diego, CA), and the plates were further incubated at 37 deg C with 5% CO2 for 24 hours. After that, the plates were measured on Acumen Explorer (TTP Lab Tech). The fluorescence was detected by 488 nm/Ex and […].
Potency means the concentration at half of the fitted maximal effect.

activity, negative = fluorescence increase, inactive:
Cc1ccc(NC(=S)N/N=C2\CCCCC2C)cc1 (stereo not drawn) -7.25% [at 46.1 µM], Cc1sc2nc(SCC(=O)N3CCOCC3)[nH]c(=O)c2c1-c1ccccc1 8.43% [at 46.1 µM], CCOC(=O)c1c(C)[nH]c(C(=O)N/N=C/c2cccc(OC)c2)c1C -2.35%, Cn1c(=O)c2cc(NC(=O)NCc3ccc(F)cc3)ccc2n1C/C=C/c1ccccc1 0.546%, N#Cc1c(NC(=O)c2ccc([N+](=O)[O-])o2)sc2c1CCC2 0.738%, N#CC1=C(N)Oc2cc(N)ccc2C1c1cccc(Br)c1 (stereo not drawn) -12.2%, O=C(NC1CCCC(C(F)(F)F)C1)c1ccc([N+](=O)[O-])o1 (stereo not drawn) -6.86%, COc1cc(C(=O)N/N=C(\C)c2ccccn2)cc(OC)c1OC -24%, CC(C)(C)c1ccc(Oc2ccc(NC(=O)c3ccccc3C(=O)O)cn2)cc1 -6.2%, CNC(=O)C(Sc1nc(C)nc2c1oc1ccccc12)C(C)=O (stereo not drawn) -5.85%, O=C(COc1ccccc1)NC(=S)Nc1cccc2c(O)cccc12 -6.15%, CNC(=S)N/N=C/c1ccc(N2CCOCC2)s1 -0.534% [at 46.1 µM], COc1cc(C(=O)NCC(=O)N2CCN(S(=O)(=O)c3cc(C)ccc3C)CC2)cc(OC)c1OC -8.03%, O=C(COc1ccccc1-c1ccccc1)NN=C1CCCC1 -2.76%, COc1ccc2nc(NC(=O)c3ccc([N+](=O)[O-])o3)sc2c1 -10.5%, COc1cccc(NC(=O)Nc2nc(-c3ccc(OC)c(OC)c3)cs2)c1 1.93%, Cc1cccc(Nc2nnc(SC/C(O)=C(\C#N)c3nc4ccccc4[nH]3)s2)c1 -16.6% [at 46.1 µM], CC(C)C1C(=O)N(Cc2cn(CCC3OCCCO3)nn2)CCS(=O)(=O)N1Cc1ccc(-c2cccc(CO)c2)cc1 (stereo not drawn) -11.4%, CCC(=O)OCc1cnc(C)c2oc(=O)c(C(=O)Nc3ccccc3C(F)(F)F)cc12 1.85% [at 46.1 µM], O=C1CN(C(=O)c2cc(Br)c(Br)s2)c2ccccc2N1 -12.4%, CCOC(=O)c1ccc(NC(=S)Nc2cccc(C)n2)cc1 3.99% [at 46.1 µM], COc1ccc(OC)c2sc(NC(=O)CCS(=O)(=O)c3ccccc3)nc12 1.26%, Clc1ccc(-c2csc3ncnc(Sc4nnnn4C4CC4)c23)cc1 -1.71% [at 46.1 µM], CC(=O)Nc1ccc(S(=O)(=O)N2c3ccccc3C(C)=CC2(C)C)cc1 1%, COc1ccccc1OCC(=O)NNC(=O)Nc1ccc(Cl)cc1 -5.61%, O=C(N/N=C/C=C/c1ccco1)c1ccncc1 7.78% [at 46.1 µM], N#C/C(=C\c1ccccc1[N+](=O)[O-])C(=O)NCc1ccccc1 0.838% [at 46.1 µM], CC(=O)Nc1cccc(-c2ccnc3c2CC(C(=O)Nc2cccc(N(C)C)c2)O3)c1 (stereo not drawn) -3.68%, COc1cc2ccccc2cc1C(=O)N/N=C/c1cccs1 -8.47%, CCOc1cc(Br)cc(/C=C2\SC(=Nc3ccccc3)NC2=O)c1O -2.38%, CC(=O)Nc1cccc(-c2ccnc3c2CC(C(=O)Nc2ccc(Cl)cc2)O3)c1 (stereo not drawn) -16.3%, O=C(Nc1ccccc1OC(=O)c1ccccc1)c1ccccc1 -13.5%, Cc1ccc(/C=N/NC(=O)c2cc(C)oc2C)cc1 -5.86%, Cc1cc(C)c(S(=O)(=O)N2CCCCC2CCNC(=O)C(=O)NCc2ccco2)c(C)c1 (stereo not drawn) -17.1%, Cc1cccc(/C=C/C(=O)c2ccc([N+](=O)[O-])o2)c1 -10.1%, COc1ccc(-c2n[nH]c3c2CN(C(=O)c2ccc(OC)c(OC)c2)CC3)cc1 1.56%, O=C(Oc1ccc(Cl)c2cccnc12)c1ccco1 1.78%, COc1ccc2nc(NC(=O)c3nc(S(=O)(=O)Cc4cccc(C)c4)ncc3Cl)sc2c1 -0.58% [at 46.1 µM], COc1ccc(S(=O)(=O)Nc2cccc(-c3ccc4nncn4n3)c2)cc1 -5.05%, C=CCN1C(=O)c2ccc(C(=O)N(CC(C)C)c3c(N)n(CCCC)c(=O)[nH]c3=O)cc2C1=O -5.71%, CCCCn1c(N)c(N(Cc2ccccc2OC)C(=O)c2ccc([N+](=O)[O-])s2)c(=O)[nH]c1=O -21.6% [at 46.1 µM], COc1ccc(OC)c(Nc2ncnc3c2cnn3-c2cccc(Cl)c2)c1 -1.34% [at 46.1 µM], N#Cc1c(C(F)(F)F)cc(-c2cccs2)nc1SCC(=O)Nc1cccc(Cl)c1 -1.81% [at 46.1 µM], C/C(=N\NC(=O)c1cc(C)nc2ccccc12)c1ccncc1 -2.34%, COc1cccc(N2CC(O)=C(c3nc4ccccc4s3)C2=N)c1 -13.4%, O=C1NC(c2ccccc2Br)=N/C1=C\c1ccco1 2.97% [at 46.1 µM], CCCOC(=O)/C(=C\c1ccc([N+](=O)[O-])o1)NC(=O)c1ccccc1 2.95% [at 46.1 µM], COc1ccc(NC(=O)/C(C#N)=C\C=C\c2ccco2)cc1 -0.406%, CCc1ccc(CNC(=O)Cc2ccc(NC(=O)C3=C(C)OCCS3)cc2)cc1 -1.61%, CCOC(=O)COn1c(=O)c(-c2ccc(Br)cc2)[n+]([O-])c2ccccc21 -1.62% [at 46.1 µM], COc1cc(C2Nc3ccc4ncccc4c3C3=C2C(=O)CCC3)cc(OC)c1O (stereo not drawn) 3%, O=C(CN1c2cccc3cccc(c23)S1(=O)=O)Nc1ccc(S(=O)(=O)N2CCOCC2)cc1 -4.13% [at 46.1 µM], CCOc1ccccc1C1CC(=O)NC2=C1C(=O)CCC2 (stereo not drawn) -0.477%, COc1cc(Cl)c(C)cc1NC(=O)CN1CCN(C(=O)C2CC2)CC1 -5.23%, COC(=O)c1cc(C(=O)N2CCN(c3ccccc3OC)CC2)cc([N+](=O)[O-])c1 -5.78%, C/C(=N\Nc1nccnc1Cl)c1ccc(Cl)c(Cl)c1 -2.4% [at 46.1 µM], COC(=O)c1ccccc1NC(=O)C1CC(=O)N(c2ccc(OC)cc2)C1 (stereo not drawn) -1.16%, CSc1nsc(/C=C/Nc2ccc(F)cc2)c1C#N 4.62% [at 46.1 µM], Cc1cccc(OCCOc2ccccc2C=C(C#N)C#N)c1 -1.93%, Brc1ccc2c(c1)[C@H]1OCC[C@H]1[C@@H](c1cccs1)N2 -13.1%, Cc1nc(CSc2nsc(/C=C/N(C)C)c2C#N)cs1 -3.04%, C/C(CC(=O)NCc1ccco1)=N\NC(=O)COc1ccc(Cl)cc1Cl -8.79%, CSc1nc2ccccc2cc1/C=C(\C#N)c1cccc(C)c1 -0.793%, COc1ccccc1/C=C/C=N/n1c(-c2ccc(C)cc2)n[nH]c1=S -5.39%, COc1ccccc1-c1cc(NC=O)c2ncc(-c3cccc(C(=O)N(C)C)c3)n2c1 -7.96%, COc1ccc(/C=N/NC(=O)c2cccnc2)cc1CSc1ccccn1 2.26%, Cc1onc(-c2c(F)cccc2Cl)c1C(=O)O/N=C(\N)c1ccc([N+](=O)[O-])o1 3.83%, Cc1nc(SCC(=O)c2ccccc2)c(C#N)c(-c2ccco2)c1C(=O)NCc1ccco1 -3.59%

Potency, active:
Cc1cc(NC(=O)/C(C#N)=C\c2ccc(-c3ccc(SC(F)F)cc3)o2)n(-c2ccccc2)n1 14.6 µM, COc1ccccc1CNC(=O)c1ccc(Nc2nc3ccccc3n3nnnc23)cc1 20.6 µM, CCN(CC)CCCNc1ccc2ncn3c4ccc(O)cc4c(=O)c1c23 18.4 µM, CN(C)c1ccc(/C=C2\Oc3ccc(C#Cc4cccc(N)c4)cc3C2=O)cc1 14 µM, CC1=C/C(=C\C=C(C#N)C#N)N(C)c2ccccc21 2.59 µM, Cc1cc(C)cc(NC(=O)/C=C/c2ccc([N+](=O)[O-])s2)c1 23.1 µM, Cc1cc(N2CCCC2)ccc1/C=C1\NC(=S)N(C)C1=O 3.66 µM, CC(=O)Nc1sc(/C(C#N)=C/c2ccc(Cl)c(Cl)c2)nc1-c1ccc(C)cc1 5.8 µM, CCN(CC)c1ccc(/C=C/c2cccc[n+]2C)c(OC)c1 17.7 µM, Cc1ccc(-c2nc(-c3cc4cccc(OCc5cccc(F)c5)c4oc3=O)no2)cc1 18.4 µM, O=C(C[n+]1cccc2cc(Cl)ccc21)c1ccc(I)cc1 20.6 µM, O=C(NC1CC1)c1cccc2c1C(=O)c1ccc(N3CCC(Cc4ccccc4)CC3)cc1S2(=O)=O 23.1 µM, CN(C)c1ccc(/C=C/C(=O)c2c(O)c3ccccc3oc2=O)cc1 1.46 µM, Nc1nc(SCc2ccc(Cl)cc2Cl)nc2nc3c(cc12)CCCC3 23.1 µM, Cc1coc(NC(=O)CSc2nc(-c3ccncc3)cc(C(F)(F)F)c2C#N)n1 14.6 µM, N#Cc1ccc(-c2cccnc2)nc1SCC(=O)c1ccccc1 16.4 µM, COc1cccc2nccc(/C=C/c3ccc(N(C)C)cc3)c12 20.6 µM, CCOC(=O)c1ccc(NC(=O)CSc2nc(-c3ccc(F)cc3)cc(C(F)(F)F)c2C#N)cc1 20.6 µM, COc1ccccc1N1C(=O)C(Cl)=C(Nc2ccccc2O)C1=O 16.4 µM, CCN(CC)c1nc2ccccc2nc1C(C#N)C(=O)NCCc1ccccc1 (stereo not drawn) 3.66 µM, COc1ccccc1NS(=O)(=O)c1cc([N+](=O)[O-])ccc1N/N=C/c1c(C)[nH]c2ccccc12 2.8 µM, CCCSc1ncc(Cl)c(C(=O)Nc2sc3c(c2C(N)=O)CCCC3)n1 11.6 µM, O=C1S/C(=C/c2ccc(N3CCOCC3)o2)C(=O)N1Cc1c(F)cccc1Cl 4.44 µM, CN(C)c1ccc(/C=C/c2ccnc3ccccc23)c(N)c1 18.4 µM, COc1cc(/C=C2/SC(=S)N(CC3CCCO3)C2=O)ccc1O (stereo not drawn) 18.4 µM, CC(C)CC[n+]1ccccc1/C=C/c1ccc(N(C)C)cc1 20.6 µM, C=CCN1C(=O)C2(NNc3ccccc3O2)c2ccccc21 (stereo not drawn) 12.5 µM, CCc1cc(/C=C/c2ccnc3ccccc23)ccc1N(C)C 18.4 µM, CN(C)c1ccc(/C=C/c2ccnc3ccccc23)cc1O 18.4 µM, COc1cc(/C=N\Nc2ccc([N+](=O)[O-])cc2)ccc1OCC(=O)Nc1ccc(C)c(C)c1 8.2 µM, CN1/C(=C/C=C(C#N)C#N)C(C)(C)c2ccccc21 18.4 µM, Fc1ccc(-c2cnn3c(-c4cccs4)ccnc23)cc1 12.5 µM, COc1cc(/C=C(/C#N)c2nc3ccccc3[nH]2)ccc1OCC(=O)Nc1ccccc1C(C)C 16.4 µM, CN(C)c1ccc(/C=C/c2cc(/C=C/c3ccc(N(C)C)cc3)c3ccccc3n2)cc1 6.51 µM, Oc1sc(C=Nc2ccccc2)c2ccccc12 16.4 µM, CCOC(=O)c1ccc(/C=C2/C=C(c3ccccc3)N(c3ccc(Cl)c(C(=O)O)c3)C2=O)cc1 20.6 µM, CC(=O)Nc1sc2c(c1-c1nc3ccccc3s1)CCN(C(C)C)C2 18.4 µM, CCn1c(/C=C/c2ccc([N+](=O)[O-])o2)nc2ccccc2c1=O 11.6 µM, COc1ccc(OC)c(NC(=O)Cn2c(=O)n(-c3ccc(Cl)cc3)c(=O)c3c(C)c(C)sc32)c1 14.6 µM, Cn1ncc(N=Cc2c(O)ccc3ccccc23)c1C(=O)Nc1cccc(Cl)c1 11.6 µM
